# The whole screen tested about 52,000 compounds, of which about 4,300 (8.3%) were called active. The sample holds actives, similar compounds and a random draw of the others, so the mix is not that of the screen. A number with no mark means an inactive call. No stated cut-off is given here; in the data, active means survival mostly below about 52% (no sharp cut-off); inactive means mostly above about 56%.
# Tested on: DeltatarO mutant
# Experiment: growth inhibition of S. aureus wild type versus tarO mutant, primary screen, teichoic acid synthesis inhibitors, RN4220, OD600 (AID 463173)
# Details: OD600, 18 h, active compounds read low, screened at 18.75 µg/mL (by protocol)
row,Structure (SMILES),survival
1,COc1ccc(Br)cc1CNC(=O)CSc1n[nH]c(-c2ccccc2)n1,73%
2,COc1ccc(CNC(=O)CCc2c(C)c3cc4c(C)c(C)oc4cc3oc2=O)cc1OC,104%
3,Cc1ccc(N2CCN(C(=O)c3ccc4c(Cl)c5c(nc4c3)CCCC5)CC2)c(C)c1,88%
4,CCOc1ccc(C(=O)c2cnc3ccc(Cl)cc3c2S(=O)(=O)c2ccc(C)cc2)cc1,80%
5,CCN(CC)CCNC(=O)CSc1nc2nc(C)c(Cc3ccccc3)c(C)n2n1,86%
6,CCc1ccc(OCC(=O)Nc2ccc(Cl)c(-c3nc4ncccc4o3)c2)cc1,47%
7,Cc1noc2ncnc(N3CCCC(C(=O)NCCC(C)C)C3)c12 (stereo not drawn),88%
8,COc1ccc(Cn2c(CNC(=O)Cc3cccc([N+](=O)[O-])c3)nc3cccnc32)cc1,-5% (active)
9,CCOc1ccc(NC(=O)CSc2ccc(-c3sc(-c4ccccc4)nc3C)nn2)cc1,15% (active)
10,Cc1cccc(N2CCN(CC(=O)NCc3cccs3)CC2)c1C,101%
11,CCOC(=O)c1cccc(NC(=O)c2cn(-c3cccc(OC)c3)c(=O)c3ccccc23)c1,60%
12,COC(=O)c1ccc(C(=O)OC)c(NC(=O)c2c(-c3ccccc3)c(-c3ccccc3)nn(C)c2=O)c1,60%
13,CCOc1ccc(NC(=O)Cn2c(=O)n(Cc3ccco3)c(=O)c3ccc(C(=O)NC4CCCC4)cc32)cc1,97%
14,O=C(c1cccs1)c1cn(CCOc2ccccc2F)c2ccccc12,104%
15,COc1ccccc1Cn1ccn(CC(=O)Nc2c(C)cc(C)cc2C)c(=O)c1=O,41% (active)
16,O=C(CN1C(=O)C(c2ccc(F)cc2)=NC12CCCCCC2)Nc1ccc(F)c(Cl)c1,40% (active)
17,Nc1ccc2c(c1)OC1(CCCCC1)O2,55% (active)
18,O=C(c1ccc(F)cc1)n1nc(-c2ccccc2)nc1NCc1ccc(F)cc1,30% (active)
19,Cc1nn(C(=O)c2cccc([N+](=O)[O-])c2C)c(C)c1S(=O)(=O)N1CCOCC1,76%
20,Cn1cc(S(=O)(=O)N2CCCCCC2)cc1C(=O)Nc1ccccc1F,88%

row,Structure (SMILES),survival
1,Cc1nc2ccn(Cc3ccco3)c(=O)c2cc1C(=O)NCc1ccccc1,79%
2,O=C(O)c1ccc(NC(=O)c2cc(S(=O)(=O)N3CCCCC3)c(Cl)cc2Cl)cc1,165%
3,COc1ccc(Oc2c(C(F)(F)F)oc3c(CN4CCCC(C)C4)c(O)ccc3c2=O)cc1 (stereo not drawn),68%
4,COc1ccc(-c2cn3c(n2)sc2cc(C(=O)NCCCN4CCN(C)CC4)ccc23)cc1,95%
5,Cc1c(NC(=O)c2ccc(-c3cccc([N+](=O)[O-])c3)o2)cccc1-c1nc2cc(Cl)ccc2o1,52%
6,CCn1cnc2sc3c(c2c1=O)CCCC3,101%
7,CCCn1c2ccccc2c2cnn(CC(=O)NCCCOC(C)C)c(=O)c21,-5% (active)
8,Cc1nn(CCC(=O)Nc2cccc(C#N)c2)c(C)c1S(=O)(=O)N1CCC(C)CC1,89%
9,O=C(Nc1cc(-c2nc3cc(Cl)ccc3o2)ccc1Cl)c1cccs1,59%
10,NNc1ccc2nnc(C(F)(F)F)n2n1,73%
11,Cc1ccc(-c2nc(NC(=O)CSc3ccc4ccccc4n3)ns2)cc1,77%
12,CCn1cc(S(=O)(=O)c2cc(C)cc(C)c2)c(=O)c2cc(F)c(N3CCCC3)cc21,109%
13,O=C(NCc1ccc(F)cc1)c1ccc2c(O)c(S(=O)(=O)c3ccccc3)c(=O)[nH]c2c1,66%
14,CCC(C)NC(=O)c1cc(-c2cccc(OC)c2)on1 (stereo not drawn),32% (active)
15,CCCCC(=O)Nc1nnc(S(=O)(=O)N(C)Cc2ccccc2)s1,91%
16,Fc1ccc(NCc2nnc3n2CCCCC3)cc1Cl,102%
17,Cc1ccc(CNS(=O)(=O)c2cc3c(cc2Cl)NC(=O)CO3)o1,106%
18,O=c1n(Cc2ccc([N+](=O)[O-])cc2)c2ccccc2c2nc(-c3ccccc3)nn12,129%
19,Cc1cc(C)cc(N2C(=O)CS(=O)(=O)C23C(=O)N(Cc2ccccc2)c2ccccc23)c1 (stereo not drawn),82%
20,Oc1cccc(Nc2nc(-c3ccccc3)nc3ccccc23)c1,10% (active)

row,Structure (SMILES),survival
1,CC(=O)Nc1ccc(S(=O)(=O)NC2=NCN(CCO)CN2)cc1,89%
2,CCOCCCNC(=O)c1c[nH]c2ccc(S(=O)(=O)N(C)c3ccc(Cl)cc3F)cc2c1=O,124%
3,Cc1ccc(NC(=O)N2CCc3cc(S(=O)(=O)N4CCC(C)CC4)ccc32)cc1,96%
4,COc1ccccc1N1CCN(C(=O)c2ccco2)CC1,104%
5,CCCCN(CC)C(=O)CCn1c(=O)c2cccn2c2cccnc21,70%
6,Cc1nc2cc(-c3cccc(F)c3)nn2c(C)c1CCC(=O)N1CCN(c2ccc(F)cc2)CC1,56%
7,O=C1CSC2(C(=O)N(Cc3ccccc3F)c3ccccc32)N1c1cccc(C(F)(F)F)c1 (stereo not drawn),87%
8,COc1ccc(OCCCn2c(=O)oc3ccc(C)cc32)cc1,39%
9,OC1(c2ccccc2)CCN(Cc2ccccc2)CC1,73%
10,COCCNC(=O)c1ccc2c(c1)N(Cc1c(F)cccc1Cl)C(=O)c1ccccc1S2,78%
11,O=C(NC1CC1)C1CCN(C(=O)c2ccc(Cl)cc2)CC1,86%
12,CC1CCc2c(sc(NC(=O)CCCOc3ccccc3)c2C(N)=O)C1 (stereo not drawn),78%
13,Cn1c(SCc2ccc(F)cc2)nc2ccc(C(=O)NCc3cccc(Cl)c3)cc21,56% (active)
14,COc1cccc(C(=O)Nc2ccccc2-c2nc3ccccc3s2)c1,33% (active)
15,COc1ccc(C(=O)NCC(c2cccnc2)N2CCN(c3ccccc3OC)CC2)cc1 (stereo not drawn),77%
16,Cc1cc(C)c2nc(NC(=O)c3ccc(S(=O)(=O)N4CCc5ccccc54)cc3)sc2c1,83%
17,O=C(NCCSCc1cccc(Cl)c1)C1CCN(S(=O)(=O)Cc2ccccc2)CC1,63%
18,O=S1(=O)c2ccccc2N(Cc2ccccc2)c2ccccc21,69%

# Reference: PubChem BioAssay AID463173 (ICCB-Longwood Screening Facility, Harvard Medical School, 2010)
